PubChem BioAssay (NCATS)
“And” between values parts separate entries of the source, which are not always exact repeats. Identical values can stand only once. Inconclusive results are not listed. Where a call stands in place of a potency, no number is given. The source holds several records for some structures; these can differ, active in one and inactive in another. The source made the active and inactive calls. Calls come from the whole dose curve; as a rule, active = well fitted inhibition curve with a large enough effect; inconclusive = small, poorly fitted or top-dose-only effect; inactive = no such curve, though single readings can be large or run the other way.

Experiment: Primary qHTS for inhibitors of nuclear receptor binding SET domain protein 2 (NSD2) in an RCH-ACV wild type WT cells (2C) (AID 1645877); note: nearly all actives have a fitted effect of over 70% in size
Conditions: RCH-ACV (leukaemia line) NSD2 WT (2C) viability, CellTiter-Glo, 72 h; series mostly up to 44.9 µM
Potency is the fitted concentration of half-maximal effect.

SMILES	activity change, negative = cell killing	Potency
CC1(C)CC[C@]2(C(=O)O[C@@H]3O[C@H](CO[C@@H]4O[C@H](CO)[C@@H](O)[C@H](O)[C@H]4O[C@@H]4O[C@H](CO)[C@H](O)[C@H](O)[C@H]4O)[C@@H](O)[C@H](O[C@@H]4O[C@H](CO)[C@@H](O)[C@H](O)[C@H]4O)[C@H]3O)CC[C@]3(C)C(=CCC4[C@@]5(C)CC[C@H](O[C@@H]6OC[C@@H](O)[C@H](O)[C@H]6O)[C@@](C)(C(=O)O)C5CC[C@]43C)[C@@H]2C1 (stereo not given in full)	-8.76% [at 9.23 µM] (inactive)	–
CC1OC(O[C@H]2CC[C@@]3(C)C(CC[C@]4(C)C3CC=C3C5CC(C)(C)CC[C@]5(C(=O)OC5OC(CO)C(OC6OC(COC7OCC(O)C(O)C7O)C(O)C(O)C6O)C(O)C5O)CC[C@]34C)C2(C)C)C(O)C(O)C1OC1OCC(OC2OCC(O)C(O)C2O)C(O)C1O (stereo not given in full)	2.24% [at 9.23 µM] (inactive)	–
C[C@@H]1O[C@@H](OC[C@H]2O[C@@H](OC(CCCCc3ccc(O)cc3)CCc3ccc(O)cc3)[C@H](O)[C@@H](O)[C@@H]2O)[C@H](O)[C@H](O)[C@H]1O (stereo not given in full)	–	inactive
OC[C@H]1O[C@@H](O[C@H]2[C@H](OCCc3ccccc3)O[C@H](CO)[C@@H](O)[C@@H]2O)[C@H](O)[C@@H](O)[C@@H]1O	–	inactive
C[C@@H]1O[C@@H](O[C@H]2[C@@H]3C=CO[C@@H](O[C@@H]4O[C@H](CO)[C@@H](O)[C@H](O)[C@H]4O)[C@@H]3[C@@]3(CO)O[C@@H]23)[C@H](OC(=O)/C=C/c2ccc(O)c(O)c2)[C@H](O)[C@H]1O	–	inactive
CC(C)=CCC[C@](C)(O[C@@H]1O[C@H](CO)[C@@H](O)[C@H](O)[C@H]1O)[C@H]1CC[C@]2(C)[C@@H]1[C@H](O)CC1[C@@]3(C)CC[C@H](O)C(C)(C)C3[C@@H](O[C@@H]3O[C@H](CO)[C@@H](O)[C@H](O)[C@H]3O[C@@H]3OC[C@@H](O)[C@H](O)[C@H]3O)C[C@]12C (stereo not given in full)	-29.2% [at 9.23 µM] (inactive)	–
C=C1[C@@H]2CC[C@@H]3[C@@](CCC4C(C(=O)O)(C(=O)O)C[C@@H](O[C@@H]5O[C@H](CO)[C@@H](O)[C@H](O)[C@H]5OC(=O)CC(C)C)C[C@]43C)(C2)[C@H]1O (stereo not given in full)	–	inactive
C[C@@]12C[C@]3(O)O[C@H](O1)[C@]1(COC(=O)c4ccccc4)[C@H]3C[C@@]12O[C@@H]1O[C@H](CO)[C@@H](O)[C@H](O)[C@H]1O	–	inactive
COc1ccc2nc(S(=O)(=O)Cc3ncc(C)c(OC)c3C)[nH]c2c1	–	inactive
C=CC/C=C\C/C=C\CCCCCCCc1cccc(O)c1C(=O)O	–	inactive
Cc1cc(C)c(CNC(=O)c2cc(-c3ccc(CN4CCOCC4)cc3)cc3c2cnn3C2CCCC2)c(=O)[nH]1	–	inactive and 18.6 µM (active)
Cc1cccc(/C=N/Nc2cc(N3CCOCC3)n3nc(-c4ccncc4)cc3n2)c1	–	0.515 µM (active)
COc1c(C)c(OCC(O)C(C)(C)O)cc2c1COC2=O (stereo not given)	–	inactive
COc1cc(C)c(C(=O)Oc2cc(C)c(C(=O)Oc3cc(C)c(C(=O)NC(C)C(=O)O)c(O)c3)c(O[C@@H]3O[C@H](CO)[C@@H](O)[C@H](O)[C@H]3OC(C)=O)c2)c(OC)c1 (stereo not given in full)	–	inactive
COc1ccc2cc(C(C)C(=O)Oc3ccc(C(N)=S)cc3)ccc2c1 (stereo not given)	–	inactive
